# Source: PubChem BioAssay (NCATS)
# Values joined by “and” are separate entries in the source; they are usually repeats but may differ in a detail not shown here. Equal entries are not always repeated. Records with an inconclusive call do not appear. Active and inactive are the calls of the source. Unless noted, calls follow the shape of the full dose curve.
# Assays:
# [1] = target: Peroxisome proliferator-activated receptor delta (Homo sapiens) (UniProt Q03181); assay: qHTS assay for small molecule agonists of peroxisome proliferator-activated receptor delta signaling (AID 588534);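 also: 0% = DMSO basal wells and 100% = positive control agonist at 10 µM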
# Method in brief: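 Cells carrying a PPAR-delta beta-lactamase reporter were treated with compounds for 18 h at 37 °C in agonist mode. CCF4 fluorescence was read after 2 h; EC50 and efficacy from Hill fits.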
# [2] = qHTS assay for small molecule antagonists of peroxisome proliferator-activated receptor delta signaling (AID 588535; active = well fitted inhibition curve with a large enough effect in the signal ratio, with a control signal flat, not every such curve was filed as active; the % refers to the signal ratio;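 as to max response: cells co-treated with a PPAR-delta agonist as stimulator during compound exposure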); conditions: HEK293T PPARd-UAS-bla, beta-lactamase FRET ratio, 18 h; 460 nm channel
# Method in brief: (§1)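 Reporter: UAS-bla under PPAR-delta response element, HEK293T host. Medium: 2% charcoal/dextran FBS. Dosing: titration, 18 hrs, 37 C. Detection: CCF4, 2 hrs RT, 405 ex/460 and 530 em.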
# [3] = target: Peroxisome proliferator-activated receptor delta (Homo sapiens) (UniProt Q03181); assay: as above
# Method in brief: as §1
# [4] = target: Vitamin D3 receptor (Homo sapiens) (UniProt P11473); assay: qHTS assay for small molecule antagonists of vitamin D receptor signaling (AID 588541);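 also: receptor activated by calcitriol during compound treatment; series mostly up to about 77 µM; % is scaled to controls: 0 for no effect and ±100 for the full control effect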
# Method in brief: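 VDR-UAS-bla HEK293T cells (2000/well, 2% charcoal-stripped FBS) were treated with titrated compounds plus 1-alpha,25-dihydroxyvitamin D3 (50 nM or 3 nM final) for 16 h at 37 C. CCF4 beta-lactamase fluorescence was read; Hill fits gave IC50.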
# [5] = target: Vitamin D3 receptor (Homo sapiens) (UniProt P11473); assay: qHTS assay for small molecule agonists of vitamin D receptor signaling (AID 588543);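 also: 0% = DMSO basal and 100% = reference agonist control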
# Method in brief: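 GeneBLAzer VDR-UAS-bla HEK293T cells in 2% charcoal-stripped FBS medium were dosed with compound titrations for 16 h at 37 °C; CCF4 β-lactamase readout (405 nm ex, 460/530 nm em). EC50 and efficacy from Hill fits, normalized to 50 nM calcitriol (100%) and DMSO (0%).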
# [6] = target: Retinoic acid receptor RXR-alpha (Homo sapiens) (UniProt P19793); assay: qHTS assay for small molecule agonists of retinoid X receptor alpha signaling (AID 588544);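 also: 0% = DMSO basal wells and 100% = reference agonist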
# [7] = target: Thyroid hormone receptor beta (Homo sapiens) (UniProt P10828); assay: qHTS assay for small molecule agonists of thyroid hormone receptor beta signaling (AID 588545);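 also: 0% = DMSO only and 100% = 10 nM T3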
# Method in brief: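 TR-UAS-bla GripTite HEK 293 cells (2500/well, medium with 2% charcoal/dextran FBS) were treated in agonist mode for 18 h at 37 C, titrated. Beta-lactamase was read by CCF4 ratio after 2 h; normalized to 10 nM T3 (100%) and DMSO, Hill-fitted for EC50 and efficacy.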
# [8] = qHTS assay for small molecule antagonists of retinoid X receptor alpha signaling (AID 588546; active = well fitted inhibition curve with a large enough effect in the signal ratio, with a control signal flat, not every such curve was filed as active; the % refers to the signal ratio;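 also: cells stimulated with 9-cis-retinoic acid as agonist; % is scaled to controls: 0 for no effect and ±100 for the full control effect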); conditions: HEK293T RXRa-UAS-bla, beta-lactamase ratio, antagonist mode; measured here: W530 green channel, cytotoxicity proxy
# Method in brief: (§2)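 Beta-lactamase reporter inhibition, read as CCF4 fluorescence ratio (ex 405, em 460/530 nm) after 2 h at RT. HEK293T UAS-bla cells, 2500/well, were stimulated with 9-cis-RA at 500 or 100 nM final alongside test compound for 18 h at 37 C.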
# [9] = target: Retinoic acid receptor RXR-alpha (Homo sapiens) (UniProt P19793); assay: as above; conditions: HEK293T RXRa-UAS-bla, beta-lactamase ratio, antagonist mode
# Method in brief: as §2
# [10] = qHTS assay for small molecule activators of the p53 signaling pathway (AID 651743; active = well fitted activation curve with a large enough effect in the signal ratio, not every such curve was filed as active; the % refers to the signal ratio; also: series mostly up to about 92 µM; % of control where 0% means no effect); conditions: HCT-116 p53RE-bla, beta-lactamase FRET ratio, 16 h; activation: stronger effect = higher value
# Method in brief: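 Cell-based beta-lactamase reporter (p53 response elements, HCT-116 background). After a 5-hour preincubation, cells received compound for 16 hours at 37 C; substrate development ran 2 hours at room temperature.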
# [11] = qHTS assay for small molecule activators of the nuclear factor-kappa B (NF-kB) signaling pathway (AID 651749; active = well fitted activation curve with a large enough effect in the signal ratio; the % refers to the signal ratio; also: series mostly up to about 77 µM; % of control where 0% means no effect); conditions: NF-kB-bla ME-180 cells, beta-lactamase FRET ratio, 16 h; activation: stronger effect = higher value
# Method in brief: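 Screening used 2,000 ME-180 reporter cells per well exposed to pinned compound (23 nL) or DMSO; after 16 hr at 37C, beta-lactamase expression under NF-kB control was assessed through FRET.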
# [12] = qHTS assay for environmental chemicals that activate the Aryl hydrocarbon Receptor (AhR) signaling pathway (AID 651777; active = well fitted curve in the direction sought with a large enough effect; an effect the other way counts as inactive or inconclusive; also: % of control where 0% means no effect; nearly all actives have a fitted effect of over 15% in size); conditions: 1A2-DRE human hepatoma cells, luciferase, 24 h; activation: stronger effect = higher value
# Method in brief: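 Measured luciferase activity, read 30 min after One-Glo addition at room temperature, from human hepatoma cells bearing a dioxin response element–CYP1A2 promoter reporter and exposed to compound for 24 hr at 37 C.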
# [13] = target: Peroxisome proliferator-activated receptor alpha (Homo sapiens) (UniProt Q07869); assay: qHTS assay for small molecule agonists of the peroxisome proliferator-activated receptor alpha (PPARalpha) signaling pathway (AID 651778; active = well fitted curve in the direction sought with a large enough effect; an effect the other way counts as inactive or inconclusive; also: % of control where 0% means no effect); conditions: PathHunter PPARalpha complementation, chemiluminescence, 6 h; max response: stronger effect = higher value
# Method in brief: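 Cells plated at 2,000/well and held overnight at 37 C, 5% CO2, then compound added by pin tool for 6 hr; after PathHunter detection reagent and 60 min at room temperature, chemiluminescence from enzyme complementation was read.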
# [14] = qHTS assay for small molecule agonists of the antioxidant response element (ARE) signaling pathway measured by Nrf2-dependant transcriptional activity (AID 720636; active = well fitted curve in the direction sought with a large enough effect in the repeat runs; an effect the other way counts as inactive or inconclusive;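 also: HepG2 cells with an ARE-driven luciferase reporter; % of control where 0% means no effect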)
# Method in brief: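 In HepG2 cells engineered with an Nrf2-responsive luciferase gene, ARE induction was quantified as luminescence after 16 hr compound treatment at 37 C.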
# [15] = qHTS assay for small molecule agonists of the antioxidant response element (ARE) signaling pathway measured by Nrf2-dependant transcriptional activity - cell viability counter screen (AID 720653; active = well fitted curve in the direction sought with a large enough effect in the repeat runs; an effect the other way counts as inactive or inconclusive; also: % is scaled to controls: 0 for no effect and ±100 for the full control effect); conditions: ARE-bla HepG2 viability, CellTiter-Glo ATP luminescence, 16 h; max response: stronger effect = lower value
# Method in brief: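 ARE-bla HepG2 cells (2,000/well) rested 5 hrs at 37C/5% CO2, then exposed to compounds in DMSO for 16 hrs. Viability was read in the same wells as intracellular ATP by luminescence, 30 min at room temperature after reagent addition.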
# [16] = qHTS assay for cell viability of HEK293 cells (AID 743288; active = well fitted curve in the direction sought with a large enough effect; an effect the other way counts as inactive or inconclusive; also: % is scaled to controls: 0 for no effect and ±100 for the full control effect; nearly all actives have a fitted effect of over 50% in size); conditions: ATP luminescence (CellTiter-Glo), 18 h; max response: stronger effect = lower value
# Method in brief: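 Parental HEK293 cells were seeded at 2,000 cells/well, rested at least 5 h at 37 C, then exposed to compounds in DMSO for 18 h at 37 C. Viability was read as ATP-dependent luciferase luminescence after 30 min at room temperature.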
# [17] = qHTS assay for cell viability of the p53RE-bla HCT-116 cell line (AID 743292; active = well fitted curve in the direction sought with a large enough effect; an effect the other way counts as inactive or inconclusive; also: % is scaled to controls: 0 for no effect and ±100 for the full control effect; nearly all actives have a fitted effect of over 55% in size)
# Method in brief: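 Intracellular ATP of p53RE-bla HCT-116 cells measured by luciferase luminescence following 16 h compound incubation at 37 C; DMSO-only wells served as vehicle controls.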
# [18] = target: Nuclear receptor subfamily 1 group I member 2 (Rattus norvegicus) (UniProt Q9R1A7); assay: qHTS assay for small molecule activators of the rat pregnane X receptor (rPXR) signaling pathway (AID 651751; call rule not given here; also: 0% is about no effect); conditions: rPXR reporter cells, luciferase (One-Glo), 24 h
# [19] = target: Bile acid receptor (Homo sapiens) (UniProt Q96RI1); assay: qHTS assay for small molecule antagonists of farnesoid X receptor signaling (AID 588526); also: % is scaled to controls: 0 for no effect and ±100 for the full control effect
# Method in brief: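 Concentration-response titrations were fitted to the Hill equation for half-maximal inhibition and maximal response, with data normalised to 50 uM chenodeoxycholic acid and DMSO control wells. Cells: FXR-UAS-bla HEK293T, dialyzed FBS.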
# [20] = target: Bile acid receptor (Homo sapiens) (UniProt Q96RI1); assay: qHTS assay for small molecule agonists of farnesoid X receptor signaling (AID 588527); conditions: HEK293T FXR-UAS-bla, beta-lactamase ratio, 16 h; activation: stronger effect = higher value;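 also: series mostly up to about 77 µM; 0% = vehicle basal and 100% = reference agonist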
# Method in brief: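 FXR-UAS-bla HEK293T, 10% dialyzed FBS; cpds up to 92 uM titration, 16 h 37 C; CCF4 dye 2 h RT; fluorescence. Normalized to chenodeoxycholic acid 100 uM (100%) and DMSO (0%); Hill fit gives EC50, efficacy.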
# Bile acid receptor (Homo sapiens), sequence (Q96RI1 whole entry, looked up): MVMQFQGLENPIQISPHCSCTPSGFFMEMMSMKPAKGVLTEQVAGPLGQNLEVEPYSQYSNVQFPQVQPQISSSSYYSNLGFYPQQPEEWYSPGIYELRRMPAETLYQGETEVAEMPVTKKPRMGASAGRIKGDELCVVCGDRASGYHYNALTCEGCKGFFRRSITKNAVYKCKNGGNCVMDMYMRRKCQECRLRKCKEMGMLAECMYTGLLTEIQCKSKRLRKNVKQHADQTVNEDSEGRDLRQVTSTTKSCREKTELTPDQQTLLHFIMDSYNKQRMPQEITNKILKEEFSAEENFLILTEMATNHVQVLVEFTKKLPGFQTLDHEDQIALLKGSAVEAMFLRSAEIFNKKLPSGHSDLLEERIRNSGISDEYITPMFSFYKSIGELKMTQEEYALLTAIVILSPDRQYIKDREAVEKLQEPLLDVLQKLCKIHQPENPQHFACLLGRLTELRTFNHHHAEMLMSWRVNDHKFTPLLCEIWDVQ
# Vitamin D3 receptor (Homo sapiens), sequence (P11473 whole entry, looked up): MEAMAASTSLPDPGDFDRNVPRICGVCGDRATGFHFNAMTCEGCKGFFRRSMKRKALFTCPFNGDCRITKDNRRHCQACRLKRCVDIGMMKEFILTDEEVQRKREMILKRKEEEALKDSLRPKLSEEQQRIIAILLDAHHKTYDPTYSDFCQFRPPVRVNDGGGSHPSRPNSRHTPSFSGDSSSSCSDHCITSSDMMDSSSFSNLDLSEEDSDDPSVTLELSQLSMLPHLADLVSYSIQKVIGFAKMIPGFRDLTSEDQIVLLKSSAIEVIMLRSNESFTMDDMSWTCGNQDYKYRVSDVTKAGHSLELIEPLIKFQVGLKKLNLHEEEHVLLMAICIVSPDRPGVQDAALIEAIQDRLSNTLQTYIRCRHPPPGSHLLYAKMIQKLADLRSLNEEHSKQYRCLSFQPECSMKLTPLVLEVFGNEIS
# Retinoic acid receptor RXR-alpha (Homo sapiens), sequence (P19793 whole entry, looked up): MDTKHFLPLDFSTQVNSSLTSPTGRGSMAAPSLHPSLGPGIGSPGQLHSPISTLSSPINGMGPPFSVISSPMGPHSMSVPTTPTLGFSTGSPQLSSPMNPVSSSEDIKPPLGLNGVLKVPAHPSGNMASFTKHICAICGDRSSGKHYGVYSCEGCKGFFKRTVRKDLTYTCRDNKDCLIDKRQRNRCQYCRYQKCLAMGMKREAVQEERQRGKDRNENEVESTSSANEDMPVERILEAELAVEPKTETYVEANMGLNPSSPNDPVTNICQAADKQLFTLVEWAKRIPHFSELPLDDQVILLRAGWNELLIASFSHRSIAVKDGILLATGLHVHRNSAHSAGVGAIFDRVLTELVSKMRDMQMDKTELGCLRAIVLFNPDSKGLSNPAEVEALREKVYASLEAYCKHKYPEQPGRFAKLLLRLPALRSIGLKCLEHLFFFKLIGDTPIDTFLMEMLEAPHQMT
# Thyroid hormone receptor beta (Homo sapiens), sequence (P10828 whole entry, looked up): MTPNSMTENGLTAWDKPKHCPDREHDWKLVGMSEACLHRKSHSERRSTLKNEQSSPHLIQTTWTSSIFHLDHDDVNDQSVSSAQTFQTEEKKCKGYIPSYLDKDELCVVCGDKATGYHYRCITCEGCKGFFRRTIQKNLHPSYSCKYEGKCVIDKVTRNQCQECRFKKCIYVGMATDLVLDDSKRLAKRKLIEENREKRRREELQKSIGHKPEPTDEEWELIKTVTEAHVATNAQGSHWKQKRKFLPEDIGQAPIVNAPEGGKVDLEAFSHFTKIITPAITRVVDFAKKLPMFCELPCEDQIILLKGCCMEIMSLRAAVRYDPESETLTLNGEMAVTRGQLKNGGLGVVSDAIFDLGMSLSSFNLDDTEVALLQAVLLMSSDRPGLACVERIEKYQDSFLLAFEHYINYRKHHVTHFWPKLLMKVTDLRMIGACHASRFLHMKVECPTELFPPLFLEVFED
# Peroxisome proliferator-activated receptor delta (Homo sapiens), sequence (Q03181 whole entry, looked up): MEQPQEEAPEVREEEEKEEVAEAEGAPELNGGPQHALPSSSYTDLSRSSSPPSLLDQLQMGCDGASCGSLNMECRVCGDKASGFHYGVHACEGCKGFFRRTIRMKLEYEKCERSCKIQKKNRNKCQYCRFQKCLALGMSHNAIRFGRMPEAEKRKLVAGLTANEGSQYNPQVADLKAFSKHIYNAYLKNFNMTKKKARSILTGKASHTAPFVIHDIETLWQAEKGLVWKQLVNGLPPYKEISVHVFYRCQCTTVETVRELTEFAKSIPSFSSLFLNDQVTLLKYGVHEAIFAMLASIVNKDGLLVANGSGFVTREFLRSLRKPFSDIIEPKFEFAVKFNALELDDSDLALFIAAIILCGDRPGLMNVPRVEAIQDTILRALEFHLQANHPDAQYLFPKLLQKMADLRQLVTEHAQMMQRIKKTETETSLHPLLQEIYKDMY
# Peroxisome proliferator-activated receptor alpha (Homo sapiens), sequence (Q07869 whole entry, looked up): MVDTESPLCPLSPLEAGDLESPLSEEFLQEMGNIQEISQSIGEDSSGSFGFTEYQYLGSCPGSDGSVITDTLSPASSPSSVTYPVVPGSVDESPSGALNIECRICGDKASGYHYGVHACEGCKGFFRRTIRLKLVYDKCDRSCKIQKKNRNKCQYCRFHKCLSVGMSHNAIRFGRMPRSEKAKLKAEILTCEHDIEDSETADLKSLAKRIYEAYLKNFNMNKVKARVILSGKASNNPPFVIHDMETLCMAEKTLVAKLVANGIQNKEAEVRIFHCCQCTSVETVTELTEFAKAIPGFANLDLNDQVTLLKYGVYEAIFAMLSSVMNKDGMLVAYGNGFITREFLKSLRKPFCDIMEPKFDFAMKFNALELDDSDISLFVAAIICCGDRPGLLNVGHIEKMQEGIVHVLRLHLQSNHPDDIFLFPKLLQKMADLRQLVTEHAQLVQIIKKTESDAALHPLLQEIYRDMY
# Nuclear receptor subfamily 1 group I member 2 (Rattus norvegicus), sequence (Q9R1A7 whole entry, looked up): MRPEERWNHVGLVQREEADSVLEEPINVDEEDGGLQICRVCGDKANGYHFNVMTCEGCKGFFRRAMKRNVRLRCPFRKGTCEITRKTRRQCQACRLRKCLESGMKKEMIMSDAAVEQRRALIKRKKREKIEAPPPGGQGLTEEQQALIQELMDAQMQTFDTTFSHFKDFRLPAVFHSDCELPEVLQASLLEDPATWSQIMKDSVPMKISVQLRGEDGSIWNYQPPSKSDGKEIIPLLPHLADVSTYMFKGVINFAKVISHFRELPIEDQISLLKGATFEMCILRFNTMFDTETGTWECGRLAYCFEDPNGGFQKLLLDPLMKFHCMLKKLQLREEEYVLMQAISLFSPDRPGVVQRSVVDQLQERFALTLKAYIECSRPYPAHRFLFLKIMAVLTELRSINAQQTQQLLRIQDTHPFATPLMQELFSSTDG
Structure (SMILES),outcome [1],max response [2],Potency [3],Potency [4],outcome [5],Potency [6],Potency [7],max response [8],max response [9],activation [10],activation [11],activation [12],max response [13],Potency [14],max response [15],max response [16],Potency [17],max response [18],Potency [19],activation [20]
CC(C)N1C(=O)N(c2ccccc2)CSC1=NC(C)(C)C,inactive,43.5%,inactive,inactive,inactive,inactive,inactive,0.399%,-33.9% (inactive),-1.27% (inactive) and 6.3% (inactive),0.243% (inactive) and -2.38% (inactive),-0.494% (inactive) and 3.86% (inactive),0.0616% (inactive) and 14.7% (inactive),inactive,13.9% (inactive) and -6.65% (inactive),-17.9% (inactive),inactive,13.3% (inactive) and 1.8% (inactive),–,–
CCOc1cc(C(C)(C)C)ccc1C1COC(c2c(F)cccc2F)=N1 (stereo not given),inactive,-21.7%,inactive,–,inactive,–,inactive,–,–,–,3.07% (inactive),6.58% (inactive),6.72% (inactive),–,-8.55% (inactive),-20% (inactive),–,–,–,–
c1ccc2c(c1)[nH]c1ccccc12,inactive,–,–,–,–,–,–,–,–,–,–,–,–,inactive,–,–,–,–,–,–
C[C@H]1[C@H](c2ccc(Cl)cc2)SC(=O)N1C(=O)NC1CCCCC1,–,–,–,inactive,inactive,–,inactive,–,–,4.32% (inactive),–,–,-4.71% (inactive),inactive,-8.81% (inactive),-26% (inactive),inactive,–,–,–
CCSCCSP(=O)(OC)OC,inactive,-10.5%,inactive,–,inactive,inactive,inactive,-9.27%,-0.524% (inactive),2.18% (inactive),-0.99% (inactive),-0.526% (inactive),-0.363% (inactive),inactive,-6.91% (inactive),-1.87% (inactive),inactive,-1.46% (inactive),inactive,–
COc1nn(C(=O)NS(=O)(=O)c2ccccc2OC(F)(F)F)c(=O)n1C,inactive,–,–,inactive,inactive,inactive,inactive,-2.65%,-13.4% (inactive),–,-2.5% (inactive),1.39% (inactive),-1.08% (inactive),inactive,3.81% (inactive),-3.61% (inactive),inactive,1.31% (inactive),inactive,1.22% (inactive)
Cc1nc(N(C)C)nc(OC(=O)N(C)C)c1C,inactive,13.1%,inactive,inactive,–,inactive,inactive,-14.1%,5.66% (inactive),–,–,-0.147% (inactive),-0.626% (inactive),inactive,-25.3% (inactive),–,inactive,-4.44% (inactive),inactive,2.16% (inactive)
